NOMO-1 viab – NOMO-1 AML cell viability reduction, primary screen, STK33 inhibitor project, CellTiter-Glo luminescence | hit rate 7.5% among 37,000 | inhibition, % (no concentration beside the values) | NOMO-1 AML viability, 72 h; in the data active means inhibition above about 80%; inconclusive means no clear call, values can overlap the other calls
mut p53 react – mutant p53 pathway re-activators, primary screen, cell-based, SW480, luciferase, single point, HTS. hit rate 1.5% among 28,000. activation, % at 9.98 µM. SW480 PUMA-promoter luciferase, p53 mutant reactivation; in the data active means activation above about 52%; inconclusive means no clear call, values can overlap the other calls
MITF inh – inhibitors of MITF, primary screen, MITF inhibitor project, cell-based, luminescence | TRPM1 promoter luciferase, 24 h | inhibition, % (concentration not given with the values) | hit rate 0.28% among 37,000 | AID 2240, 2010; in the data active means inhibition above about 85%; inconclusive means no clear call, values can overlap the other calls; inactive means below about 68%;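 further: human melanocyte line stably carrying TRPM1 promoter luciferase reporter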
STK33 kin inh – STK33 kinase inhibitors, primary screen, biochemical, luminescence, ADP-Glo, MBP substrate. Serine/threonine-protein kinase 33 (Homo sapiens), Q9BYT3. inhibition, % at 12.5 µM. hit rate 0.44% among 27,000; in the data active means inhibition above about 20%; inconclusive means no clear call, values can overlap the other calls
* = called active by the depositor; ? = inconclusive; / = not tested or not shown. The full list was thinned out, with hits kept by preference.

SMILES	NOMO-1 viab	mut p53 react	MITF inh	STK33 kin inh
CCOc1ccccc1NC(=O)c1ccsc1NC(=O)c1ccoc1C	5.1	13.5	-6.7	2.0
CCOc1ccc(N2C(=O)/C(=C/c3ccc(F)cc3)N=C2SC(CC)C(=O)N2CCOCC2)cc1 (configuration not stated)	/	-7.7	/	/
Cc1cc(Br)ccc1NCc1ccc2c(c1)OCO2	42.5	/	-68.0	/
C[C@H](CO)N1C[C@H](C)[C@H](CN(C)Cc2ccc(C(=O)Nc3ccccc3N)cc2)Oc2ccc(NS(=O)(=O)c3cccs3)cc2CC1=O	127.6*	/	23.0	/
COc1cc([C@@H]2c3cc4c(cc3[C@H](O)[C@H]3COC(=O)[C@@H]23)OCO4)cc(OC)c1OC	107.8*	-12.8	37.0	2.8
Cc1cc(C(F)(F)F)nc(SCC(=O)Nc2ccccc2C(F)(F)F)n1	-5.2	10.9	-6.4	0.6
O=C(C[n+]1ccccc1)c1cc2ccccc2oc1=O	45.7	/	9.2	/
C[C@H]1CN([C@@H](C)CO)C(=O)c2cccc(NC(=O)Nc3ccccc3)c2O[C@@H]1CN(C)CC1CCCCC1	89.9*	/	24.1	/
O=C(CSc1n[nH]c(-c2ccc(Cl)cc2)n1)Nc1ccccc1Cl	44.1	4.0	-9.9	7.6
CCOc1ccccc1NC(=O)CN1C(=O)c2ccc([N+](=O)[O-])cc2C1=O	-15.7	-9.0	-1.9	2.1
C[C@H](CO)N1C[C@H](C)[C@H](CN(C)Cc2ccc3c(c2)OCO3)Oc2ccc(NC(=O)Nc3ccc(C(F)(F)F)cc3)cc2CC1=O	124.0*	-13.6	19.9	3.9
COc1nnc(-c2ccc(N3CCOCC3)c(NS(=O)(=O)c3ccc(Cl)cc3)c2)c2ccccc12	10.5	-24.2	10.1	6.0
Cc1[nH]c2ccccc2c1C(O)c1cccnc1 (configuration not stated)	33.1	/	12.7	/
Cc1cc2nc(Sc3c([N+](=O)[O-])nc(C)n3Cc3ccccc3)[nH]c2cc1C	106.9*	76.5*	31.9	0.0
C[C@@H]1CN([C@H](C)CO)C(=O)c2cc(NS(=O)(=O)c3ccc(Cl)cc3)ccc2O[C@@H]1CN(C)Cc1ccc(C(=O)Nc2ccccc2N)cc1	109.0*	/	14.9	/
C[C@@H]1CN([C@H](C)CO)C(=O)c2cc(NC(=O)Nc3cccc4ccccc34)ccc2O[C@H]1CN(C)Cc1ccc(Oc2ccccc2)cc1	108.6*	/	1.0	5.9
Cn1cnnc1S/C=C/C(=O)c1ccc(Cl)cc1	115.7*	/	76.6	/
Cc1nnc(SCc2nc(N)nc(Nc3ccccc3)n2)s1	-1.1	23.3	-41.9	-1.4
Cc1ccc(S(=O)(=O)Nc2ccc3c(c2)CC(=O)N([C@H](C)CO)C[C@@H](C)[C@H](CN(C)CC2CCCCC2)O3)cc1	83.6*	13.9	4.6	-0.5
COc1ccc(CNC(=O)Nc2ncc([N+](=O)[O-])s2)cc1	39.3	-1.8	87.4*	-1.4
C=C1C2=C(C(=O)N1OC)[C@H](O)[C@](C)(O)[C@H](CCCCC)O2	/	-1.3	/	/
C[C@@H]1CN([C@H](C)CO)C(=O)c2cccc(NC(=O)Nc3ccccc3)c2O[C@@H]1CN(C)Cc1ccc(C(=O)Nc2ccccc2N)cc1	128.3*	/	12.8	/
Cc1c(C(=O)C2C(=O)C(=O)N(Cc3cccnc3)C2c2ccccn2)cnn1-c1ccccc1 (configuration not stated)	-5.5	-37.4	-8.6	0.9
O=C(O)CCNc1cc(Cl)ccc1Oc1ccc(Cl)cc1	0.6	/	-14.8	/
CS(=O)(=O)N(CC(=O)Nc1ccc(C(F)(F)F)cc1)c1cccc(C(F)(F)F)c1	67.3	-10.0	16.2	-1.4
SMILES	NOMO-1 viab	mut p53 react	MITF inh	STK33 kin inh
COc1cc(NC(=O)COc2ccc3ccccc3c2Br)c(OC)cc1Cl	125.6*	18.1	-28.9	2.0
Cc1ccc(C(=O)N(Cc2nc(-c3ccc(Cl)cc3)no2)C(C)C)cc1[N+](=O)[O-]	11.5	-10.4	18.0	9.8
COc1cc2c(cc1O)C1Cc3ccc(O)c(OC)c3CN1CC2 (configuration not stated)	5.7	0.2	-9.2	0.7
O=c1cc(CSc2n[nH]c(=O)n2-c2ccccc2)c2ccc(O)cc2o1	-9.5	/	-0.5	/
CCC(CCC(=O)Nc1ccccc1[N+](=O)[O-])C(=O)O (configuration not stated)	22.1	-4.2	-18.6	-2.0
O=C(CN1CC(=O)Oc2ccccc21)OCC(=O)c1ccccc1	102.7*	/	30.6	/
Cc1ccc(Nc2ccc3noc4c3c2C(=O)c2ccccc2-4)cc1	126.7*	/	-1.1	/
